This is an account of results in PubChem BioAssay (NCATS).

Assay [1] has as its target Cytochrome P450 1A2 (Homo sapiens) (UniProt P05177). In words: p450-cyp1a2 (AID 410; calls by dose curve; further: potency means the concentration at half of the fitted maximal effect). Particulars: recombinant CYP1A2, luciferin-ME demethylation, luminescence; series mostly up to 57 µM. The method, boiled down:
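Human CYP1A2 (20nM) demethylated Luciferin-ME at its Km (100uM) in 100mM KPO4. After 10 min compound preincubation, NADPH regeneration ran the reaction 60 min at room temperature. Luciferin was read by luminescence, normalized to 57 uM furafylline.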

For assay [2], the target named is Glucocorticoid receptor (Homo sapiens) (UniProt P04150). In words: GR-GFP Redistribution (AID 450;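 active means compounds whose dose series gives a full or clear partial fitted curve of increased nuclear translocation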; further: potency means the concentration at half of the fitted maximal effect). Particulars: U2OS GR-GFP nuclear translocation, laser cytometry, 2 h.
For assay [3] the target is unchanged. In words: GR-EFC Redistribution (AID 451; calls by dose curve; further: potency means the concentration at half of the fitted maximal effect). Particulars: CHO-K1 GR-EFC translocation, beta-gal luminescence, 2 h. The gist of the method:
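CHO-K1 cells stably expressing nuclear-localized β-gal enzyme acceptor and GR fused C-terminally to the enzyme donor fragment; ligand-driven nuclear translocation restores β-gal by complementation. Compounds titrated up to 46 uM final, 2 h at 37 °C; luminescence read.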

Assay [4] has as its target Cytochrome P450 3A4 (Homo sapiens) (UniProt P08684). In words: qHTS Assay for Inhibitors and Substrates of Cytochrome P450 3A4 (AID 884). Further: nearly all actives have a fitted effect of over 50% in size. Further: potency means the concentration at half of the fitted maximal effect. Particulars: recombinant CYP3A4, Luciferin-PPXE luminescence; series mostly up to 57.1 µM. The gist of the method:
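20 nM human CYP3A4 with 25 uM Luciferin-PPXE (at KM) in 200 mM KPO4, preincubated 10 min with compound; NADPH regeneration started a 60 min RT reaction. Luciferin detected by luminescence, normalized to 57 uM ketoconazole as full inhibition.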
For orientation: In qHTS, concentration-response curves come from the screen itself.

For assay [5] the target is unchanged. In words: qHTS Assay for Activators of Cytochrome P450 3A4 (AID 885). Further: nearly all actives have a fitted effect of over 65% in size. The following applies: recombinant CYP3A4, Luciferin-PPXE luminescence, 60 min; series mostly up to 57.1 µM. The method, boiled down: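 Human CYP3A4 (20 nM) with Luciferin-PPXE at 25 uM (its KM) in 200 mM KPO4; 10 min compound preincubation, then NADPH regeneration and 60 min reaction at RT. Luciferin read by luminescence; normalized to 57 uM ketoconazole full inhibition.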

A short description of assay [6]: AP1 Signaling Pathway (AID 357; active means well fitted curve in either direction with a large enough effect, not every such curve was filed as active;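 further: ME-180 reporter cells stimulated with EGF at its EC50 level; on the % scale 0 is the no-effect control and ±100 the full control effect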). The following applies: ME-180 AP-1-bla reporter, EGF-induced, beta-lactamase ratio, 5 h; at 7.69 µM (top of the series) unless noted. The gist of the method:
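Cells are seeded overnight, exposed to compound titrations and an EC50 level of EGF for 5 hours at 37 °C, then loaded with CCF4 dye for 2.5 hours. Beta-lactamase activity under the AP-1 element is read as a blue/green ratio.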

Assay [7] is described as follows: NFAT Signaling Pathway (AID 444; active means well fitted curve in either direction with a large enough effect, not every such curve was filed as active;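 further: carbachol stimulus at about its EC50 of 1 µM final; on the % scale 0 is the no-effect control and ±100 the full control effect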). The following applies: Jurkat NFAT-bla M1, carbachol, beta-lactamase ratio, 5 h; at 7.69 µM (top of the series) unless noted. The gist of the method:
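Jurkat cells carrying an NFAT-driven β-lactamase reporter and co-transfected muscarinic M1 receptor were treated with compound plus carbachol (1 uM final, an EC50 level) for 5 h at 37 °C. CCF4 loading followed for 1 h at RT; 460/530 nm ratio gave %activity.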

The nature of assay [8]: Stat Signaling Pathway (AID 446; active means well fitted curve in either direction with a large enough effect, not every such curve was filed as active;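 further: ME-180 cervical cancer cells given 40 pM IL-6 alongside compound; SIE-controlled beta-lactamase reporter measured as 460/530 nm FRET emission ratio; on the % scale 0 is the no-effect control and ±100 the full control effect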). The following applies: ME-180 SIE beta-lactamase reporter, IL-6 stimulated, 5 h; at 7.69 µM (top of the series) unless noted. The gist of the method: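 ME-180 cells carrying a SIE-driven beta-lactamase reporter are stimulated with 40 pM IL-6 for 5 h at 37C in the presence of compound. The 460/530 nm FRET substrate ratio is read after 2.5 h at RT. Data are normalised to 300 pM IL-6 and to 125 nM JAK inhibitor controls.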

For assay [9], the target named is Mitogen-activated protein kinase 10 (Mus musculus) (UniProt Q61831). In words: JNK3 AlphaScreen Assay (AID 530; active means well fitted curve in either direction with a large enough effect, not every such curve was filed as active;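 further: kinase came from lysate of stimulated human HepG2 cells; signal reports phosphorylation of biotinylated GST-cJun 1-79 at Ser73 with 10 µM ATP; on the % scale 0 is the no-effect control and ±100 the full control effect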). The following applies: JNK3 lysate, c-Jun phosphorylation; series mostly up to 57.1 µM. The gist of the method:
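JNK3 came from HepG2 lysates pre-activated with IL-1beta and TNF-alpha and phosphorylated biotinylated GST-cJun (1-79) at 10 uM ATP, pH 7.6, room temperature. Compounds were titrated. AlphaScreen signal used anti-phospho-cJun (Ser73) antibody.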
A general note: In Alpha technology, singlet oxygen from a donor bead excites a nearby acceptor bead.

Assay [10] deals with 3',5'-cyclic-AMP phosphodiesterase 4B (Homo sapiens) (UniProt Q07343). In words: qHTS Assay for Inhibitors of PDE-IV (AID 607; active means well fitted activation curve with a large enough effect in the main read-out, with a control signal flat, not every such curve was filed as active; further: % of control where 0% means no effect). Particulars: HEK293 ACTOne CNG channel cells, membrane potential fluorescence; series mostly up to 22.9 µM. The gist of the method: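 HEK293 ACTOne cells with CNG channel (1000/well), endogenous PDE4; membrane potential dye, compounds up to 22.9 uM final. Fluorescence Ex 535/Em 590; RO 20-1724 (100 uM final) as reference.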

Assay [11] in a line: qHTS Assay for Lipid Storage Modulators (AID 1519; calls by dose curve). The following applies: Drosophila S3 cells, BODIPY lipid droplet/cell ratio, laser cytometry, cells loaded with oleic acid. The method, boiled down: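 Cells seeded at 5,000 per well were treated with compounds over a concentration series and loaded with oleic acid (400 uM, as added). Lipid droplet fluorescence (488 nm excitation, 500-530 nm channel) was read by laser-scanning cytometry and normalized to 20 uM Triacsin C.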

Assay [12] concerns the target Ubiquitin carboxyl-terminal hydrolase 1 (Homo sapiens) (UniProt O94782). In words: Inhibitors of USP1/UAF1: Pilot qHTS (AID 504865).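 Further: rhodamine fluorescence freed from ubiquitin-rhodamine substrate followed over time; top concentration of the series differs between compounds; on the % scale 0 is the no-effect control and ±100 the full control effect; nearly all actives have a fitted effect of over 35% in size.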 The following applies: purified USP1/UAF1, Ub-rhodamine cleavage fluorescence; series mostly up to 54.9 µM. The method, boiled down:
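In 50mM HEPES pH 7.8 containing 0.5mM EDTA, 1mM TCEP, 0.1 mg/ml BSA and 0.01% Tween-20, 1nM USP1/UAF1 is exposed to compound for 15 min, then Ub-Rho (150nM final) is added and fluorescence is read over time.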

Assay [13] is described as follows: Confirmation and Secondary Assay for Modulators of Hemoglobin Beta Chain Splicing at IVS2 654 locus (AID 910).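 Further: per-well total GFP intensity by laser scanning cytometry after 2-day treatment; % of control where 0% means no effect.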 Particulars: HeLa EGFP-654 splicing reporter, GFP fluorescence, 48 h; series mostly up to 38.3 µM. The method, boiled down:
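HeLa cells stably carrying EGFP interrupted by mutant beta-globin IVS2-654 intron (CMV-driven) were treated with compound for 2 days at 37C; corrected splicing was scored as total peak GFP intensity per well (488 nm excitation, 500-520 nm emission).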

A short description of assay [14]: Confirmation and Secondary Assay for Modulators of Hemoglobin Beta Chain Splicing at IVS2 705 locus (AID 930).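 Further: HeLa cells stably expressing the EGFP-705 splicing reporter; GFP fluorescence per well restored by corrected splicing of the IVS2-705 intron in EGFP; % of control where 0% means no effect.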 Particulars: HeLa EGFP-705 splicing reporter, GFP fluorescence, 48 h; series mostly up to 38.3 µM. The gist of the method:
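Assay measures total GFP intensity per well in HeLa EGFP-705 cells after 2 days with compound; mis-splicing normally truncates EGFP, so fluorescence indicates corrected splicing.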

Where [15] appears, read: measured here: cell count channel max response.
The mark [16] stands for this setting: measured here: lipid channel max response.

Values joined by “and” are separate entries in the source; they are usually repeats but may differ in a detail not shown here. Equal values may be shown once. Results filed as inconclusive are left out. Active and inactive are the calls of the source. Unless noted, the call rests on the fitted dose curve; in most records, active means well fitted curve in the direction sought with a large enough effect; inconclusive means small, poorly fitted or top-dose-only effect, or another doubt; inactive means no such curve, though single readings can be large; an effect the other way counts as inactive or inconclusive.

Chain of Cytochrome P450 3A4 (Homo sapiens) (P08684 whole entry, looked up): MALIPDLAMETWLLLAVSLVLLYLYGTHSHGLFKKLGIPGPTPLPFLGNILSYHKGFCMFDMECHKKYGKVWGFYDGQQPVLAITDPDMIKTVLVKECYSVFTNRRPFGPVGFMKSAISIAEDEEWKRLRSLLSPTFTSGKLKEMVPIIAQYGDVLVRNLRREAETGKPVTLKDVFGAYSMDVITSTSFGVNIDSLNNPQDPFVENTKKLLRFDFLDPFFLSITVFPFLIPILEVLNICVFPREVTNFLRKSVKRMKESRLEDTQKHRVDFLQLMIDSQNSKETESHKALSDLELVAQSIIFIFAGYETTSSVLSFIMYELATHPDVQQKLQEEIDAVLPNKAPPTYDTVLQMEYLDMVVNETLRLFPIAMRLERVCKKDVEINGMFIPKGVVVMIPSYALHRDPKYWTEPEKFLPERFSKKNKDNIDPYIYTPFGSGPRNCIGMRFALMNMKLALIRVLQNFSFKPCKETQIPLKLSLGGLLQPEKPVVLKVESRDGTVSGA
Chain of Glucocorticoid receptor (Homo sapiens) (P04150 whole entry, looked up): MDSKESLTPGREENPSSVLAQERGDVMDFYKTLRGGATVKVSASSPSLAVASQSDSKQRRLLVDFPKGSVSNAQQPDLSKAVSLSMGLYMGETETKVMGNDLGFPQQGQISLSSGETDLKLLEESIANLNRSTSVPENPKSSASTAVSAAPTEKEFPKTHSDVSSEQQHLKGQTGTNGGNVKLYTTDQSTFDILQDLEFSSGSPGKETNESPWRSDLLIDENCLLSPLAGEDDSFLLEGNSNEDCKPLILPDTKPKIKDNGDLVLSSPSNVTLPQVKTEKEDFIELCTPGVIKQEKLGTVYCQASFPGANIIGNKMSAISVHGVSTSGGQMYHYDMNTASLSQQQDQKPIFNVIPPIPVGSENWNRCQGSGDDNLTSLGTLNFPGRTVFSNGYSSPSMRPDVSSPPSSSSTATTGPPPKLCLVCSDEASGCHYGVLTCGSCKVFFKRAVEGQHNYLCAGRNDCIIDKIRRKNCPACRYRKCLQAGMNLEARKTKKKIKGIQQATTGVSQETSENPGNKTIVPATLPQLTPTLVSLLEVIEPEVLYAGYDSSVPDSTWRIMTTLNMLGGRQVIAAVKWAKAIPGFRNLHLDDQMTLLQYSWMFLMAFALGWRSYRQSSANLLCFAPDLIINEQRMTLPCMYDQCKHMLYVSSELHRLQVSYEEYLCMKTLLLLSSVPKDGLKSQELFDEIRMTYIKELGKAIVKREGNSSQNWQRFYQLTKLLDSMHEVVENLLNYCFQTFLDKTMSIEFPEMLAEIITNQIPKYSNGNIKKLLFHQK
Chain of Ubiquitin carboxyl-terminal hydrolase 1 (Homo sapiens) (O94782 whole entry, looked up): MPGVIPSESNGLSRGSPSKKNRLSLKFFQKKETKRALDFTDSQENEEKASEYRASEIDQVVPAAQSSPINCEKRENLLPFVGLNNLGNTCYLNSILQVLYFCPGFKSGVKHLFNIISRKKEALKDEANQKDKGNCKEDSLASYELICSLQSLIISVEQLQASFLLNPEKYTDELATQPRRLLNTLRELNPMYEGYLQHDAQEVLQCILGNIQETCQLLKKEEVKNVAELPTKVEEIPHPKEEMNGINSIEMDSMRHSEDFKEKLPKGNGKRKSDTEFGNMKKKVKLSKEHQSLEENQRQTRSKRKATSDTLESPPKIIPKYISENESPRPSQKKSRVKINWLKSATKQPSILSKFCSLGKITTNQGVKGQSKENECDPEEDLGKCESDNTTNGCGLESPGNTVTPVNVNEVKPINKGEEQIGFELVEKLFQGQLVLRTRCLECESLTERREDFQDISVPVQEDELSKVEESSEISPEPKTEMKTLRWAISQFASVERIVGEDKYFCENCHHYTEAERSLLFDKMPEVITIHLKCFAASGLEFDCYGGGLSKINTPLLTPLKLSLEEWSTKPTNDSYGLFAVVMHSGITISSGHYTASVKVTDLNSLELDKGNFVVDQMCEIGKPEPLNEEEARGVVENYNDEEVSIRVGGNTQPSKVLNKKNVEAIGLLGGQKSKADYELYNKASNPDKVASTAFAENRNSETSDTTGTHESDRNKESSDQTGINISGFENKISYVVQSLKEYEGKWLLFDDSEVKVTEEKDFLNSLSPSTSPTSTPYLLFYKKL
Chain of 3',5'-cyclic-AMP phosphodiesterase 4B (Homo sapiens) (Q07343 whole entry, looked up): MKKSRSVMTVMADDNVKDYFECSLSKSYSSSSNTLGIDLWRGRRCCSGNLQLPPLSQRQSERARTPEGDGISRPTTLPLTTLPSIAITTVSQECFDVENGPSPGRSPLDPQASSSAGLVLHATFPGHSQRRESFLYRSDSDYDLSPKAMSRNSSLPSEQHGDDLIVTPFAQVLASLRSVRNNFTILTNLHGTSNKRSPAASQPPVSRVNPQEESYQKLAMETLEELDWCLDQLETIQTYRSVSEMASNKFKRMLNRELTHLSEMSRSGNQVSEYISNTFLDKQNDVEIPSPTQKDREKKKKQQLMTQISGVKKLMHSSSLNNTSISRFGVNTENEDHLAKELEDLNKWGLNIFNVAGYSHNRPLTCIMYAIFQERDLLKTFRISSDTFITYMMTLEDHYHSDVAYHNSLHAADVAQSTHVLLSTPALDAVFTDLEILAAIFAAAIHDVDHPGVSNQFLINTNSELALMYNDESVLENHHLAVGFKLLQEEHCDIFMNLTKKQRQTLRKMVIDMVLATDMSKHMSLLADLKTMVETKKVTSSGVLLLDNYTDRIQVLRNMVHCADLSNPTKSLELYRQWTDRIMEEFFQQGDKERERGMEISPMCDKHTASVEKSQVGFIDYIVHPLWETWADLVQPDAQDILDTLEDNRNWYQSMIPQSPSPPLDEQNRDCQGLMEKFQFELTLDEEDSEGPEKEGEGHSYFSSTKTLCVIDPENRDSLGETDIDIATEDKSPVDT
Chain of Cytochrome P450 1A2 (Homo sapiens) (P05177 whole entry, looked up): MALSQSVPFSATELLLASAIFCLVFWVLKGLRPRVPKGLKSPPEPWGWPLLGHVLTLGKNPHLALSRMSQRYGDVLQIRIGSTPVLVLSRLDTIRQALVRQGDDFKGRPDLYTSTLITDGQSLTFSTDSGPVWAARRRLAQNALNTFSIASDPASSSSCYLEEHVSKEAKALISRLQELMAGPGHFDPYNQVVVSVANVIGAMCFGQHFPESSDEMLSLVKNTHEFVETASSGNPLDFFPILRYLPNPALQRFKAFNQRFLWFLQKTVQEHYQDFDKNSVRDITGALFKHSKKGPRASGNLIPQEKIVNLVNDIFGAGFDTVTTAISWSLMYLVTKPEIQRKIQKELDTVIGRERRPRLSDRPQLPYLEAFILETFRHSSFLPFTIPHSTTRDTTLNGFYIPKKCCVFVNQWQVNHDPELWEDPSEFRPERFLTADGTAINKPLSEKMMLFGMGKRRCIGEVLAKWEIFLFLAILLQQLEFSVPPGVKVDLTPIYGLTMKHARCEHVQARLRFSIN

As to `CCCCCCCNS(=O)(=O)c1cccc2c(Cl)cccc12`, the Potency in assay [1] was 6.31 µM (active); in [2], > 46 µM (inactive); in assay [3], > 46 µM (inactive); in assay [4], 7.94 µM (active). In assay [5], the Potency result is “inactive”.
As to `C/C(=C\COc1cc(=O)[nH]c2ccccc12)CCC(O)C(C)(C)O` (stereo unspecified), in assay [4], the Potency result was “inactive”.
As for `N[C@H](Cn1ccc(=O)c(O)c1)C(=O)O`, the activity change, negative = inhibition in [6] is 2.81% [at 17.2 µM] (inactive); in assay [7], -2.41% [at 17.2 µM] (inactive); in assay [11] (at 25.7 µM (top of the series)), -2.4% (inactive); in assay [11] (at 57.5 µM (top of the series)) it was -2.6% (inactive). In addition, in assay [8], the activity, negative = inhibition is 3.76% [at 17.2 µM] (inactive). For the same compound, the Potency in assay [2] was > 20.6 µM (inactive) and > 46 µM (inactive); in [3], > 20.6 µM (inactive) and > 46 µM (inactive). The Potency entry in assay [9], in [10] and in [12] was “inactive” throughout. The max response was -5.27% and -11.5% in [11] (setting [15]); -7.92% and -12.4% in [11] (setting [16]).
In the case of `C=CCNC(=O)c1cc([N+](=O)[O-])cc2c(=O)[nH]c(Nc3ccc(Cl)c(Cl)c3)nc12`, the Potency result in assay [5] is “inactive”.
`O=[N+]([O-])c1cccc2c[nH]nc12`: the Potency in assay [1] was 2.51 µM (active); in assay [3] it was > 46 µM (inactive). Moreover, the Potency entry in [9] and in assay [5] was “inactive” in each case.
In the case of `CC(C)(C)c1cc(C(=O)/C=C/c2ccc(C(=O)O)cc2)cc(C(C)(C)C)c1`, the Potency in assay [4] is 20 µM (active). The Potency result in [5] is “inactive”.
`COc1ccc2[nH]cc(CCNc3nc(-c4ccc(C(=O)N(C)C)cc4)nc4ccccc34)c2c1`: the Potency in assay [1] is 15.8 µM (active); in assay [2] it was > 46 µM (inactive); in assay [3] it was > 46 µM (inactive); in assay [4], 2.51 µM (active). Moreover, the Potency entry in [9], in assay [10], in assay [5], in assay [13] and in [12] was “inactive” each time. Further, in [14], the compound was classed as inactive.
On to `CN=C1N[C@H](c2ccccc2)N(c2ccccc2)S1`, for which the Potency was 1.26 µM (active) in assay [1], > 46 µM (inactive) in assay [2] and > 46 µM (inactive) in assay [3]. The Potency result in [9], in assay [5] and in assay [12] was “inactive” each time.
In the case of `N#Cc1cccc(NC(=O)N2CC[C@@]3(CCCN(C(=O)c4cccc(F)c4)C3)C2)c1`, the activity change, negative = inhibition in assay [6] was -20.8% (inactive). Moreover, the activity, negative = inhibition in assay [8] was -2.81% (inactive). The Potency in assay [3] is > 46 µM (inactive). The Potency entry in assay [9], in assay [10] and in assay [5] was “inactive” in each case.
For the compound `Cc1[nH]ccc2c1[nH]c1cc(=O)ccc12`, the activity change, negative = inhibition in assay [7] was -37.6% [at 17.2 µM] (inactive); in [11] (at 25.7 µM (top of the series)) it was -0.514% (inactive); in [11] (at 57.5 µM (top of the series)), 6.27% (inactive). In [8], the activity, negative = inhibition is 4.88% [at 17.2 µM] (inactive). For the same compound, the Potency in [2] was > 20.6 µM (inactive) and > 46 µM (inactive); in assay [3], > 20.6 µM (inactive) and > 46 µM (inactive). In addition, the Potency result in assay [9], in assay [10] and in assay [12] was “inactive” each time. Besides, in assay [14], the compound was called inactive. The max response in [11] (setting [15]) was 11.1% and 0.549%; in assay [11] (setting [16]), 9.17% and 10.7%.
Consider `O=C(CCCc1ccc(-c2ccccc2F)cc1)Nc1ccc(O)cc1`, for which, in assay [4], the Potency is 31.6 µM (active). Moreover, in assay [5], the Potency entry is “inactive”.
